Experimental data reported in PubChem BioAssay AID624138 (Broad Institute, 2012).
Out of some 17,000 compounds screened, about 35 (0.2%) were called active.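 Rule for the calls: active = compounds whose four printed spots each show fluorescence over background unusually high for their array block, chance value under 7%; inactive = the rest.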 Shown is part of a subset that was picked to be rich in actives.

The compounds below were run against Signal transducer and activator of transcription 3 (Homo sapiens) (UniProt P40763) (assay: STAT3 binders, primary screen, biochemical, small molecule microarray, single point, set 2 (AID 624138)). Settings: His-STAT3 binding, anti-His fluorescence.
Sequence of Signal transducer and activator of transcription 3 (Homo sapiens) (P40763 whole entry, looked up): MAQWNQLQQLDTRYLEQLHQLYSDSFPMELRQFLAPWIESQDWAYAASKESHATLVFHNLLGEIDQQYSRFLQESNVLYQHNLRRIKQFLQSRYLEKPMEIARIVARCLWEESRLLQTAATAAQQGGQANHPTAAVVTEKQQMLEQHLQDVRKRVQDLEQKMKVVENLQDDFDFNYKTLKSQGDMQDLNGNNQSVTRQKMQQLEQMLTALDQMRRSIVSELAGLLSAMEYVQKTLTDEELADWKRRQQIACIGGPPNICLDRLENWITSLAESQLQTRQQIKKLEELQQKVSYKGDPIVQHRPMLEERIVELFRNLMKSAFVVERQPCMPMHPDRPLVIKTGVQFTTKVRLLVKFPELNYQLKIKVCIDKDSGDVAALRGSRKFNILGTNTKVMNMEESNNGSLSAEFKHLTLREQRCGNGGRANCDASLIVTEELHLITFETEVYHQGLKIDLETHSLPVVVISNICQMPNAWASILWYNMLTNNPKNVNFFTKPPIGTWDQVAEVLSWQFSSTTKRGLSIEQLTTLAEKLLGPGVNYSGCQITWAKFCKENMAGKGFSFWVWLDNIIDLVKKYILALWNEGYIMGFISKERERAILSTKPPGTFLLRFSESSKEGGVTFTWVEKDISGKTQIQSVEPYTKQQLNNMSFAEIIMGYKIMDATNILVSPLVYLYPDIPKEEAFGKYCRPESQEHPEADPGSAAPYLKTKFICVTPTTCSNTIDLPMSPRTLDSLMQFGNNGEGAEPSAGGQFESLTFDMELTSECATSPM

outcome, inactive:
O=C(C1=C[C@@H](c2ccccc2)C[C@@H](OCCCCO)O1)N1CCN(Cc2ccccc2)CC1, C=C1C[C@@H]2COC(=O)[C@]2(Cc2ccc3ccccc3c2)C1, O=C(OC1OC(CO)C(O)C(O)C1O)c1c(O)cc(O)cc1/C=C/c1ccccc1 (configuration not stated), COc1ccc(CN(C)C[C@@H]2Oc3ccc(NC(=O)Nc4ccc(OC)cc4)cc3CC(=O)N([C@H](C)CO)C[C@H]2C)cc1, C[C@@H]1CCCCO[C@H](CN(C)C(=O)CCCN(C)C)[C@H](C)CN([C@@H](C)CO)C(=O)c2cc(NS(=O)(=O)c3ccccc3)ccc2O1, C[C@@H]1CCCCO[C@@H](CN(C)C(=O)CCCN(C)C)[C@@H](C)CN([C@H](C)CO)C(=O)c2cc(NC(=O)CCCN(C)C)ccc2O1, CNC[C@H]1Oc2ccc(NC(=O)CCC(F)(F)F)cc2C(=O)N([C@@H](C)CO)C[C@H]1C, CCCCCc1ccc(/C=C/C(=O)Nc2ccccc2C(=O)O)cc1, CC(Sc1nc2ccccc2[nH]1)c1nc2ccccc2[nH]1 (configuration not stated), C[C@H]1CCCCO[C@H](CN(C)C)[C@@H](C)CN([C@@H](C)CO)C(=O)c2cc(NC(=O)CCCN(C)C)ccc2O1, COC(=O)CSc1nnc(-c2ccc(Cl)cc2)n1-c1ccc(Br)cc1, C[C@@H]1CN([C@H](C)CO)C(=O)Cc2cc(NC(=O)C3CC3)ccc2O[C@H]1CN(C)Cc1ccc(Cl)c(Cl)c1, COc1ccc(NC(=O)CN(C)S(=O)(=O)c2ccccc2)cc1OC, C#CCN1C(Cc2ccccc2)C(=O)O[C@H](C2CCCCC2)[C@@H]1/C=C/C1CC1 (some centres not stated), C[C@@H]1CN([C@H](C)CO)C(=O)Cc2cc(N(C)C)ccc2O[C@@H]1CN(C)Cc1ccccc1, C[C@H]1CN([C@@H](C)CO)C(=O)c2cccc(NC(=O)C3CCOCC3)c2O[C@@H]1CN(C)C, CC1(C)CC(=O)c2ccc(O)cc2O1, C[C@@H]1CN([C@@H](C)CO)C(=O)CCCn2cc(nn2)CO[C@H]1CN(C)C(=O)Nc1ccc(N2CCCCC2)cc1, Cc1noc(C)c1S(=O)(=O)N(C)C[C@H]1Oc2ccc(NC(=O)Cc3ccccc3)cc2CC(=O)N([C@@H](C)CO)C[C@H]1C, COc1ccccc1NC(=O)CNC(=O)c1ccc(C)cc1, CC(C)NC(=O)Nc1ccc2c(c1)C(=O)N([C@H](C)CO)C[C@H](C)[C@@H](CN(C)C)OCCCC[C@H](C)O2, CCn1c(SCC(=O)Nc2sc3c(c2C#N)CCCC3)nnc1-c1ccccc1O
